From PubChem BioAssay AID489037 (National Center for Advancing Translational Sciences (NCATS), 2010)
Where “and” joins values, the source holds several entries; their conditions need not be identical. Identical values can stand only once. Results filed as inconclusive are left out. Some structures have more than one record in an assay (separate samples or runs), and their calls can disagree. Calls of active or inactive are those of the source. Calls come from the whole dose curve; as a rule, active = well fitted inhibition curve with a large enough effect; inconclusive = small, poorly fitted or top-dose-only effect, or effect the other way; inactive = no such curve, though single readings can be large or run the other way.

The molecules below were run against Nuclear receptor ROR-gamma (Mus musculus) (UniProt P51450) (assay: Secondary confirmation assay for inhibitors of ROR gamma transcriptional activity). Details: Drosophila S2 Gal4-RORgamma UAS-luciferase reporter, 20 h; series mostly up to 92.2 µM.
Sequence of Nuclear receptor ROR-gamma (Mus musculus) (P51450 whole entry, looked up, the tested form may be a part): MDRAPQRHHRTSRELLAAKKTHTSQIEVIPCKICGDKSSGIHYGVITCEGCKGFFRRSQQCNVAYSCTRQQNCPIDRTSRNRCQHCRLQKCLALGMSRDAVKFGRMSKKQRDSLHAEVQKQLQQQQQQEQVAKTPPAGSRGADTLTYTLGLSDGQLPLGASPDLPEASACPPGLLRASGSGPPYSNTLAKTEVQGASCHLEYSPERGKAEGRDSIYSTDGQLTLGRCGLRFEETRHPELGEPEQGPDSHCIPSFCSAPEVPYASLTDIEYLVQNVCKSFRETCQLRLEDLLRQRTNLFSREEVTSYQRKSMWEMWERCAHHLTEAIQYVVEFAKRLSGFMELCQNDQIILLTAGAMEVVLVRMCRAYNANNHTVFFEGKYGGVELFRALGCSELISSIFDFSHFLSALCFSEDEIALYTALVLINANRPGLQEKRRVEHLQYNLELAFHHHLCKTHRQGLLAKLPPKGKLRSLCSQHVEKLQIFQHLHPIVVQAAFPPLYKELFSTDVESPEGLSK
Source text: NIH Molecular Libraries Probe Production Network [MLPCN] NIH Chemical Genomics Center [NCGC] MLPCN Grant: R03 DA026211-01 Assay Provider: Dan Littman, New York University Keywords: NIH Roadmap, MLPCN, MLI, MLSMR, qHTS, NCGC, qHTS, nuclear hormone receptor, retinoic acid-related orphan receptor, ROR gamma Assay Overview: The retinoic acid-related orphan receptor (ROR) gamma is a transcription factor that has a central role in the differentiation of Th17 cells, a subset of T helper cells that secrete the inflammatory cytokines IL-17, IL-17F, and IL-22. Th17 cells have been implicated in graft versus host disease, autoimmune disease and asthma. ROR gamma is induced in naive T helper cells in the presence of TGF-beta combined with IL-6, IL-21, or IL-23, and thereafter directs the expression of the Th17 lineage cytokines. To study the mechanism of action of ROR gamma, an insect cell-based assay was screened. This Drosophila Schneider cell line was stably transfected with two vectors: a gene expressing a fusion of the Gal4 DNA binding domain and ROR gamma transactivation domain under the control of the metallothionine promoter and a Photinus luciferase reporter regulated by the Gal4 binding site enhancer, UAS. […] Small molecule inhibitors of ROR gamma activity are detected by a decrease in luciferase reporter activity.
Assay Protocol Summary: For screening, 600 cells in 4 uL/well were dispensed into white solid 1536-well plates (Grenier) using a solenoid-based dispenser. Following transfer of 23 nL compound or DMSO vehicle by a pin tool, the plates were incubated 1 hr at ambient temperature, and 1 uL/well copper sulfate (700 uM final concentration) was added. The plates were centrifuged 15 s at 1000 RPM and incubated 20 hr at ambient temperature. After addition of 1.5 uL Photinus luciferase detection reagent, the plates were incubated 10 min at ambient temperature and then read by an ViewLux (Perkin Elmer) to detect luminescence. Keywords: NIH Roadmap, MLPCN, MLI, MLSMR, qHTS, NCGC, qHTS, nuclear hormone receptor, retinoic acid-related orphan receptor, ROR gamma

| SMILES | Potency | activity change, negative = inhibition |
| --- | --- | --- |
| COc1cc(C)nc(-n2nc(C)cc2OC)n1 | 3.23 µM (active) | – |
| COc1cc(OC)c(C(CC(=O)N2CCCC(C)C2)c2ccc3c(c2)OCO3)c(OCc2ccccc2)c1 (stereo not given) | 6.45 µM (active) | – |
| COc1cc(O)c(C(CC(=O)N2CCCC(C)C2)c2ccccc2C)c(OC)c1 (stereo not given) | 7.24 µM (active) | – |
| COc1cc(O)c(C(CC(=O)N2CCCCC2C)c2ccc3c(c2)OCO3)c(OC)c1 (stereo not given) | 25.7 µM (active) | – |
| COc1cc(O)c(C(CC(=O)N2CCC[C@@H](C)C2)c2ccc3c(c2)OCO3)c(OC)c1 (stereo not given in full) | 5.12 µM (active) and 22.9 µM (active) and inactive | – |
| COc1ccc(CNC(=O)[C@@H](NC(=O)C2CCN(C(=O)[C@@H]3CCCN3C(=O)OC(C)(C)C)CC2)C(C)C)cc1 | inactive | – |
| COc1cc(O)c(C(CC(=O)N2CCCCC2)c2ccc(C)cc2)c(OC)c1 (stereo not given) | 32.3 µM (active) | – |
| CC(C)[C@H](NC(=O)C1CCN(C(=O)[C@@H]2CCCN2C(=O)OC(C)(C)C)CC1)C(=O)NCc1ccc(F)cc1 | 32.3 µM (active) | – |
| CN1CCN(C(=O)CCN2C(=O)/C(=C/c3ccccc3Cl)SC2=S)CC1 | 28.8 µM (active) | – |
| COc1ccc(OC)c(NC(=S)N(CCc2c(C)[nH]c3ccccc23)Cc2cccs2)c1 | 12.9 µM (active) | – |
| COc1cc(OC)c2c(c1)OC(=O)CC2c1ccc2c(c1)OCO2 (stereo not given) | inactive | – |
| Cc1cc(C)nc(-n2nc(C)cc2NC(=O)CNC(C)c2ccccc2)n1 (stereo not given) | 5.75 µM (active) | – |
| COc1cc(OC)c(C(CC(=O)N2CC(C)CC(C)C2)c2ccc3c(c2)OCO3)c(OCC#N)c1 (stereo not given) | 7.24 µM (active) | – |
| COc1ccc(C(CC(=O)N2CCCC(C)C2)c2ccccc2)cc1 (stereo not given) | inactive | – |
| COc1cc(O)c(C(CC(=O)N2CC(C)CC(C)C2)c2ccc(O)cc2)c(OC)c1 (stereo not given) | 2.04 µM (active) | – |
| CCOc1ccc(-c2cc(CCCC(=O)NCc3cccnc3)no2)cc1 | 0.724 µM (active) | – |
| COc1ccc(C(CC(=O)Nc2ccc(F)cc2)c2ccccc2)cc1 (stereo not given) | inactive | – |
| COc1cc(O)c(C(CC(=O)N2CCCC(C)C2)c2ccc3ccccc3c2)c(OC)c1 (stereo not given) | 5.75 µM (active) | – |
| CC1=C(\C=C/C(C)=C/C=C\C(C)=C\C(=O)O)C(C)(C)CCC1 | – | -12.4% [at 20 µM] (inactive) |
| COc1cc(O)c(C(CC(=O)N2CCCC(C)C2)c2ccc3c(c2)OCO3)c(OC)c1 (stereo not given) | 3.63 µM (active) and 3.23 µM (active) | – |

| SMILES | Potency | activity change, negative = inhibition |
| --- | --- | --- |
| CCOc1cccc(-c2cc(-c3n[nH]c(=S)n3CC)c3ccccc3n2)c1 | 2.29 µM (active) and 1.82 µM (active) | – |
| CCOc1ncccc1C(=O)OCC(=O)Nc1ccc(-c2nc3ccc(C)cc3s2)cc1 | 0.407 µM (active) | – |
| CC1CCCN(C(=O)CC(c2ccccc2)c2ccccc2O)C1 (stereo not given) | inactive | – |
| COc1cc(O)c(C(CC(=O)N2CCC(C)CC2)c2ccc(OC)c(OC)c2)c(OC)c1 (stereo not given) | inactive | – |
| CCNC(=O)CCc1nc(-c2ccc(C(C)(C)C)cc2)no1 | 0.512 µM (active) | – |
| COc1cc(OC)c(C(CC(=O)N2CC(C)CC(C)C2)c2ccc3c(c2)OCO3)c(OC)c1 (stereo not given) | 4.57 µM (active) | – |
| COc1cc(O)c(C(CC(=O)N2CC(C)OC(C)C2)c2ccc3c(c2)OCO3)c(OC)c1 (stereo not given) | 1.29 µM (active) | – |
| CCC1(CC)CCN(C(=O)CC(c2ccc3c(c2)OCO3)c2c(O)cc(OC)cc2OC)C1 (stereo not given) | 22.9 µM (active) | – |
| COc1cc(O)c(C(CC(=O)N2CCOCC2)c2ccc(OC)c(OC)c2)c(OC)c1 (stereo not given) | inactive | – |
| COc1ccccc1C(CC(=O)Nc1ccc(F)cc1)c1ccccc1 (stereo not given) | inactive | – |
| COc1cc(O)c(C(CC(=O)N2CCCC(C)C2)c2ccccc2)c(OC)c1 (stereo not given) | 7.24 µM (active) | – |
| COc1cc(O)c(C(CC(=O)N2CC(C)CC(C)C2)c2ccc(N(C)C)cc2)c(OC)c1 (stereo not given) | 2.88 µM (active) | – |
| COc1cc(O)c(C(CC(=O)N2CCC(c3ccccc3)CC2)c2ccc3c(c2)OCO3)c(OC)c1 (stereo not given) | inactive | – |
| COc1cc(O)c(C(CC(=O)NCC2CCCCC2)c2ccc3c(c2)OCO3)c(OC)c1 (stereo not given) | inactive | – |
| COc1cc(O)c(C(CC(=O)N2CCCC(C)C2)c2ccccc2OC)c(OC)c1 (stereo not given) | inactive | – |
| COc1cc(O)c(C(CC(=O)N2CCCC(c3ccccc3)C2)c2ccc3c(c2)OCO3)c(OC)c1 (stereo not given) | inactive | – |
| Cc1cccc(-c2nc3cc(NC(=O)C4CCCO4)ccc3o2)c1 (stereo not given) | 0.724 µM (active) | – |
| COc1ccc2nc(NNC(=O)COc3ccccc3)sc2c1 | 4.57 µM (active) | – |
| COc1cc(O)c(C(CC(=O)N2CC(C)NC(C)C2)c2ccc3c(c2)OCO3)c(OC)c1 (stereo not given) | inactive | – |
| COCOc1cc(OC)cc(OC)c1C(CC(=O)N1CC(C)CC(C)C1)c1ccc2c(c1)OCO2 (stereo not given) | 4.07 µM (active) | – |
